Here are results for 15 molecules from PubChem BioAssay (Tox21).

Where “and” joins values, the source holds several entries; their conditions need not be identical. Identical values can stand only once. Records with an inconclusive call do not appear. Some structures have more than one record in an assay (separate samples or runs), and their calls can disagree. Calls of active or inactive are those of the source. Unless noted, calls come from the whole dose curve; as a rule, active = well fitted curve in the direction sought with a large enough effect in the repeat runs; inconclusive = weak or mixed curves; inactive = no such curve, though single readings can be large; an effect the other way counts as inactive or inconclusive.

The target in assay [1] is Acetylcholinesterase (Homo sapiens) (UniProt P22303). The experiment in a line: Acetylcholinesterase (AChE) small molecule antagonists: enzyme-based qHTS assay (AID 1347397; calls by dose curve; note: nearly all actives have a fitted effect of over 55% in size; note: potency is the fitted concentration of half-maximal effect). The note with it: Potency: AChE enzyme activity inhibition; outcome: AChE enzyme activity inhibition. The essentials:
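Human recombinant acetylcholinesterase; substrate acetylthiocholine; thiocholine quantified with DTNB (colorimetric). Compound preincubation 30 min RT; reaction 10 min RT.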

The target is the same in assay [2]. The experiment in a line: Acetylcholinesterase (AChE) small molecule antagonists: enzyme-based qHTS assay with human liver microsomes (AID 1347399; calls by dose curve; note: nearly all actives have a fitted effect of over 60% in size; note: potency is the fitted concentration of half-maximal effect). The settings on record: Potency: qHTS inhibition; outcome: qHTS inhibition. The essentials:
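Recombinant human AChE (50 mU/mL in the enzyme mix) and human liver microsomes (0.25 mg/mL final) were preincubated with compound and NADPH (0.25 mg/mL final) for 30 min at 37 C. Acetylthiocholine/DTNB was then added; thiocholine was read colorimetrically after 10 min at room temperature.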
(In general: qHTS replaces the single test concentration by a dilution series.)

The target of assay [3] is Cytochrome P450 2D6 (Homo sapiens) (UniProt P10635). In words: Cytochrome P450 Family 2 Subfamily D Member 6 (CYP2D6) small molecule antagonists: luciferase reporter qHTS assay (AID 1671196). For activity change, negative = inhibition: series mostly up to about 120 µM. Note: nearly all actives have a fitted effect of over 50% in size. Note: potency is the fitted concentration of half-maximal effect. The essentials:
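P450-Glo format: CYP2D6 converts a proluciferin substrate to luciferin in an NADPH-driven reaction lasting 1 h at room temperature. Light output, proportional to CYP2D6 activity, reflects interference by test chemicals.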
(In general: Reporter assays use an easily measured gene product as a stand-in for the process of interest.)

Assay [4] concerns the target Cytochrome P450 2C19 (Homo sapiens) (UniProt P33261). The experiment in a line: Cytochrome P450 Family 2 Subfamily C Member 19 (CYP2C19) small molecule antagonists: luciferase reporter qHTS assay (AID 1671197). For activity change, negative = inhibition: series mostly up to about 120 µM. Note: nearly all actives have a fitted effect of over 65% in size. Note: potency is the fitted concentration of half-maximal effect. The essentials:
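Enzyme-substrate mix with proluciferin substrate (P450-Glo CYP2C19 system) preincubated with compounds 10 min at room temperature; NADPH regeneration solution added, 37C for 1 h; detection reagent stops reaction, luminescence read after 20 min. Ketoconazole positive control.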

Assay [5] deals with Cytochrome P450 1A2 (Homo sapiens) (UniProt P05177). The experiment in a line: Cytochrome P450 Family 1 Subfamily A Member 2 (CYP1A2) small molecule antagonists: luciferase reporter qHTS assay (AID 1671199). For activity change, negative = inhibition: series mostly up to about 120 µM. Note: nearly all actives have a fitted effect of over 50% in size. Note: potency is the fitted concentration of half-maximal effect. In a few lines:
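Inhibition of CYP1A2 conversion of proluciferin to luciferin, detected by luminescence. Reaction run 1 h at room temperature with NADPH regeneration after brief compound preincubation.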

For assay [6], the target named is Voltage-gated inwardly rectifying potassium channel KCNH2 (Homo sapiens) (UniProt Q12809). In words: Human Ether-a-go-go-Related Gene (hERG) channel small molecule antagonists: fluorescence cell-based qHTS assay (AID 1671200).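 For activity change, negative = inhibition: hERG-expressing U2OS cells given a thallium stimulus after FluxOR II dye loading; series mostly up to about 77 µM.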 Note: nearly all actives have a fitted effect of over 50% in size. Note: potency is the fitted concentration of half-maximal effect. In a few lines:
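Channel function was assessed by thallium flux. Cells seeded the previous day and kept at 37 C took up FluxOR II dye over 1 h in the dark at room temperature, then sat another 10 min before stimulation.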
Background: Block of hERG is tested as a sign of cardiac risk.

The target of assay [7] is Cytochrome P450 3A4 (Homo sapiens) (UniProt P08684). In words: Cytochrome P450 Family 3 Subfamily A Member 4 (CYP3A4) small molecule antagonists: luciferase reporter qHTS assay (AID 1671201). For activity change, negative = inhibition: series mostly up to about 120 µM. Note: nearly all actives have a fitted effect of over 50% in size. Note: potency is the fitted concentration of half-maximal effect. The essentials:
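Compounds in DMSO were pin-transferred onto CYP3A4 enzyme-substrate mix and held 10 min at room temperature. NADPH regenerating solution started the reaction for 1 h; luciferin detection reagent stopped it, and luminescence was read after 20 min.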

Assay [8] deals with Acetylcholinesterase (Homo sapiens) (UniProt P22303). In words: Acetylcholinesterase (AChE) small molecule antagonists: fluorescence cell-based qHTS assay (AID 1347398; calls by dose curve; note: nearly all actives have a fitted effect of over 50% in size). The settings on record: Potency: AChE activity; outcome: AChE activity. In a few lines: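 Thiocholine generated from acetylthiocholine by SH-SY5Y cell AChE is detected with Thiolite Green (Ex/Em 490/520 nm) after 40 min at room temperature, following 30 min compound pretreatment at 37 C.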

The target of assay [9] is Cytochrome P450 2C9 (Homo sapiens) (UniProt P11712). In words: Cytochrome P450 Family 2 Subfamily C Member 9 (CYP2C9) small molecule antagonists: luciferase reporter qHTS assay (AID 1671198). For activity change, negative = inhibition: series mostly up to about 120 µM. Note: nearly all actives have a fitted effect of over 50% in size. Note: potency is the fitted concentration of half-maximal effect. In a few lines: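 CYP2C9 activity was measured with a P450-Glo proluciferin substrate. Enzyme–substrate mix was held with compound for 10 min at room temperature, then NADPH regeneration solution was added for 1 h at 37C. Luciferin product was read as luminescence.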
% is set by controls: 0 for no effect and ±100 for the full control effect.

Cytochrome P450 1A2 (Homo sapiens), sequence (P05177 whole entry, looked up): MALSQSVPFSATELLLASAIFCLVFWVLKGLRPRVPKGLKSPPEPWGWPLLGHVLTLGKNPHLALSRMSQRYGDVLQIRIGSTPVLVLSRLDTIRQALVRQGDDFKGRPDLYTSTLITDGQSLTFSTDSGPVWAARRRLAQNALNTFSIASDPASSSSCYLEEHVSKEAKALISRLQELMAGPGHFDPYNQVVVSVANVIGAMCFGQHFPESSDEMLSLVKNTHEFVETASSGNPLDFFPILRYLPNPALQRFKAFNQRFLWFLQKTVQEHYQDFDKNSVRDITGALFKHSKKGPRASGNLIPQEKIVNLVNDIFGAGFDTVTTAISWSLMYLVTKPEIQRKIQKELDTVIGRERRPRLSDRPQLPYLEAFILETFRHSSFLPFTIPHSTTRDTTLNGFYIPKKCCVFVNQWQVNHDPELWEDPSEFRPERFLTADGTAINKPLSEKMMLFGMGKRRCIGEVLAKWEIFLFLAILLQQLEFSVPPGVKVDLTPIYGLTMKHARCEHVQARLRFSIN
Cytochrome P450 2C19 (Homo sapiens), sequence (P33261 whole entry, looked up): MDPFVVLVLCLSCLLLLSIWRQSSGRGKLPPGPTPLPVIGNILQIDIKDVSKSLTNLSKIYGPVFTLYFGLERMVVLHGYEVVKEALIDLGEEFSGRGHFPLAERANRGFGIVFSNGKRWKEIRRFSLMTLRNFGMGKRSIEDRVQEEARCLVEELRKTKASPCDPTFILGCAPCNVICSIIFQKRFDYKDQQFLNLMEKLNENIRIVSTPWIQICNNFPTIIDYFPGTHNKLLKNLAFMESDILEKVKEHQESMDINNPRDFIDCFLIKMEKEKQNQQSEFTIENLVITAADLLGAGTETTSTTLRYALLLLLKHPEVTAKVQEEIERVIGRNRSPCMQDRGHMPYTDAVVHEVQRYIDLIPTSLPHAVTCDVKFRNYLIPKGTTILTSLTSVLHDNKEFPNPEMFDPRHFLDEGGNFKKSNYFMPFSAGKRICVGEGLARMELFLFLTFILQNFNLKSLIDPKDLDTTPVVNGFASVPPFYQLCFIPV
Cytochrome P450 2D6 (Homo sapiens), sequence (P10635 whole entry, looked up): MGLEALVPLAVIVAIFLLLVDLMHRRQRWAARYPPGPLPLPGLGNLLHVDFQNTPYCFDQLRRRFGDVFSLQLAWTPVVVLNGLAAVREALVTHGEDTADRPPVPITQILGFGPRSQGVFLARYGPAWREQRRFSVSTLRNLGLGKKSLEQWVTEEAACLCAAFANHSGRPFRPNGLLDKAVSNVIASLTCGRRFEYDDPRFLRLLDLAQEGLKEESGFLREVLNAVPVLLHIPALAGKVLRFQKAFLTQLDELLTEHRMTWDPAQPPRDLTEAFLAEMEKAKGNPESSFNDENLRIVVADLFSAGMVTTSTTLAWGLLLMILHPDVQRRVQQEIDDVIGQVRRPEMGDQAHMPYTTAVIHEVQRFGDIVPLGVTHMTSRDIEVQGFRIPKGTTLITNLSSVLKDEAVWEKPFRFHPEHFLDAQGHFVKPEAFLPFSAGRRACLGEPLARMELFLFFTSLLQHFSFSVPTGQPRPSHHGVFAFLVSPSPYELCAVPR
Cytochrome P450 3A4 (Homo sapiens), sequence (P08684 whole entry, looked up): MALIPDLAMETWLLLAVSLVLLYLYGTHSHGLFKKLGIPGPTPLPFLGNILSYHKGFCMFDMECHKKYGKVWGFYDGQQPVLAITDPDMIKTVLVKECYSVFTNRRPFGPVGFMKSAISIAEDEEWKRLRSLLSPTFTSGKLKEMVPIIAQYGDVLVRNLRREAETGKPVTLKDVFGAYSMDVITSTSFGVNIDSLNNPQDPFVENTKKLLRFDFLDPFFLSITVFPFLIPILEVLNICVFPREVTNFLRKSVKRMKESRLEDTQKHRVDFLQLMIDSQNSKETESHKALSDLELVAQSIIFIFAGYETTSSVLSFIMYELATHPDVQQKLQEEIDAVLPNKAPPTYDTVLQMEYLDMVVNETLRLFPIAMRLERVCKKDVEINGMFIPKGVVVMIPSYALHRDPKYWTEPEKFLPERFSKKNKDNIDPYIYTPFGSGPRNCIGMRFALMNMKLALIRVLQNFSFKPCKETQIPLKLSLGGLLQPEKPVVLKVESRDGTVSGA
Acetylcholinesterase (Homo sapiens), sequence (P22303 whole entry, looked up): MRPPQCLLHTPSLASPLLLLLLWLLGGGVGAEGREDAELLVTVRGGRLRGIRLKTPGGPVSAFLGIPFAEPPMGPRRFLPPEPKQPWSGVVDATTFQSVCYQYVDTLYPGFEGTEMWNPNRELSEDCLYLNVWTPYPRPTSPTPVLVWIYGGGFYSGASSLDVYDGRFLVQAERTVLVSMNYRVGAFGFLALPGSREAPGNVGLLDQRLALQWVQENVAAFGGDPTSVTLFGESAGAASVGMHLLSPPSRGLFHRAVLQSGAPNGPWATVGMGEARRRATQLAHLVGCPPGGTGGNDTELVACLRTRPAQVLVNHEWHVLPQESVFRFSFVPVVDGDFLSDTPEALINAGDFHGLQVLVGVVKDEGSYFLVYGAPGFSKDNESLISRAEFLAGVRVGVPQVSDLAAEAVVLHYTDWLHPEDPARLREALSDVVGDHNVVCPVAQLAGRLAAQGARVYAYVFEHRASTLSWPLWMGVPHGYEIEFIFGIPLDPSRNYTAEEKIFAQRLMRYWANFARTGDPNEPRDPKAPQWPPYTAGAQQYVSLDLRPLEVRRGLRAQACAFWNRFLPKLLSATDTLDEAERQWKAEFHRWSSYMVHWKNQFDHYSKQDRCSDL
Cytochrome P450 2C9 (Homo sapiens), sequence (P11712 whole entry, looked up): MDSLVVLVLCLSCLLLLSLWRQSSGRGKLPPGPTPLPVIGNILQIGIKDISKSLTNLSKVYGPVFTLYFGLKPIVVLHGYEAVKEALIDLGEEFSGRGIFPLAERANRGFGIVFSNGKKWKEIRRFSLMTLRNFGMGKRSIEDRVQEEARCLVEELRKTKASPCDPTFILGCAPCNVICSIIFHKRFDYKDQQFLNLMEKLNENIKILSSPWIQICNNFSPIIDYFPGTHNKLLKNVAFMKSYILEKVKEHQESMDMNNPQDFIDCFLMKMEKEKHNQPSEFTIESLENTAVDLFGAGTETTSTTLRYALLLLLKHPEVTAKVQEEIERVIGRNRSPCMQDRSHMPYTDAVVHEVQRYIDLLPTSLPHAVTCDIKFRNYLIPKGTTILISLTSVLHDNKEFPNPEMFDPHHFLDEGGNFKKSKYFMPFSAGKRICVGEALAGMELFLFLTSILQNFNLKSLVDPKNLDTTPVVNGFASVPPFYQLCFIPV
Voltage-gated inwardly rectifying potassium channel KCNH2 (Homo sapiens), sequence (Q12809 whole entry, looked up): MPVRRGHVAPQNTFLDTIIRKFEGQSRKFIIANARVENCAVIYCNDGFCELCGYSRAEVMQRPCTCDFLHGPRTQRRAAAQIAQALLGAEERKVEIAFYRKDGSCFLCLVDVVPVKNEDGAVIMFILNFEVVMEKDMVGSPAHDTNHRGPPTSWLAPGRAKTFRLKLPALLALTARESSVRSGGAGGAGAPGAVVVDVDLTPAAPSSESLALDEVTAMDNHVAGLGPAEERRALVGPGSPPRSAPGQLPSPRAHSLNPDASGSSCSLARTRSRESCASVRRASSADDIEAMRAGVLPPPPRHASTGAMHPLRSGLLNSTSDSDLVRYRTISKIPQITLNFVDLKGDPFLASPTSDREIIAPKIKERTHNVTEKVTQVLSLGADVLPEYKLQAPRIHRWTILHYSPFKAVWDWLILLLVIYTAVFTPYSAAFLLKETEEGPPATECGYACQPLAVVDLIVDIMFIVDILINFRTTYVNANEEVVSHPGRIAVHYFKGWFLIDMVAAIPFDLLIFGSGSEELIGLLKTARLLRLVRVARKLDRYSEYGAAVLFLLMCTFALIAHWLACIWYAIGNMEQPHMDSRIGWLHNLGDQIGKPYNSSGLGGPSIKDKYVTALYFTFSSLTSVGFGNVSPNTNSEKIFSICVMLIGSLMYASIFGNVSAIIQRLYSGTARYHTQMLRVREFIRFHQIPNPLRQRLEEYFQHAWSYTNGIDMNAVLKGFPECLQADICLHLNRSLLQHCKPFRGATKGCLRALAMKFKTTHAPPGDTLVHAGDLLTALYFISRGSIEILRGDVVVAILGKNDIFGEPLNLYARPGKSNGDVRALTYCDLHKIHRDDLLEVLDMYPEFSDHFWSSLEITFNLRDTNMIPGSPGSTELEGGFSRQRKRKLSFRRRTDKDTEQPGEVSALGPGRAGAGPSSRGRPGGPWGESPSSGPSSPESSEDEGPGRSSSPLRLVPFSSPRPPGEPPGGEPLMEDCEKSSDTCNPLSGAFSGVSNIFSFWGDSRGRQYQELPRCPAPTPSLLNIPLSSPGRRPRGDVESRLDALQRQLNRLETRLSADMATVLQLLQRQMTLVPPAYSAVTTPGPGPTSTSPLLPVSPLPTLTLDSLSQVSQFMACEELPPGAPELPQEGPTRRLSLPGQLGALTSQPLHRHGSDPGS

Consider `Cc1nc(N(C)C)nc(OC(=O)N(C)C)c1C`, for which the Potency in assay [1] was 10 µM (active); in [2] it was 63.3 µM (active); in [4] it was 79.6 µM (active); in assay [5], 22.4 µM (active). Also, the Potency entry in assay [3], in [6] and in [7] was “inactive” in each case.
On to `CCCCCl`, for which the Potency result in assay [1], in assay [8], in [6] and in [7] was “inactive” throughout. For the same molecule, the figures for the Potency in [3], in assay [4] and in [5] were 18.3 µM (active), 41 µM (active) and 57.9 µM (active), respectively.
With `CCCCCCCCCCCCN=C(N)N`, the activity change, negative = inhibition in assay [1] was -1.29% [at 4.07 µM] (inactive); in assay [8], -10.7% [at 3.98 µM] (inactive); in [9], -14.6% [at 4.07 µM] (inactive); in assay [6], -4.13% [at 2.72 µM] (inactive); in assay [7], 2.59% [at 4.07 µM] (inactive). Also, the Potency in assay [5] was 2.2 µM (active).
Take `O=C(O)COc1cc(Cl)c(Cl)cc1Cl`: the Potency entry in [1], in assay [2], in assay [3], in assay [4], in assay [5] and in [6] was “inactive” each time. For the same molecule, in [7], the Potency result is “inactive”. Moreover, the Potency in assay [9] was 63.4 µM (active) and 39.9 µM (active).
As for `CCC(C)(C)O`, the Potency result in assay [1], in assay [8], in assay [3], in assay [4], in [9] and in [6] was “inactive” each time. Moreover, the Potency entry in assay [7] was “inactive”.
Take `C[C@]12C=CC3=C4CCC(=O)C=C4CC[C@H]3[C@@H]1CC[C@@H]2O`: the Potency entry in assay [1], in [8] and in [6] was “inactive” throughout. Further, the Potency in assay [9] is 35.3 µM (active) and 30.1 µM (active); in [5], 39.7 µM (active); in assay [7], 31.5 µM (active) and inactive.
Consider `CCCCCCCCn1sccc1=O`, for which the Potency result in assay [1] and in [2] was “inactive” throughout. For the same molecule, the Potency in [3] was 11.3 µM (active); in assay [4], 10.1 µM (active) and 23.5 µM (active); in assay [9], 10.1 µM (active) and 9.37 µM (active); in assay [5] it was 28.3 µM (active) and 23.5 µM (active); in assay [6], 21.9 µM (active); in assay [7] it was 28.3 µM (active) and 37.3 µM (active).
Consider `CCC1CCC(=O)O1` (stereo not drawn), for which the Potency entry in assay [1], in assay [8], in assay [3], in assay [9], in assay [6] and in assay [7] was “inactive” throughout. Besides, the Potency in [4] is 45.2 µM (active).
As to `CCCCCCCCCCCCCCCl`, the Potency entry in assay [1], in assay [2], in [3], in [4], in assay [9] and in assay [6] was “inactive” in each case. Also, the Potency entry in [7] was “inactive”.
Regarding `O=S(=O)(c1ccccc1)c1ccccc1`, the Potency entry in assay [1], in assay [2], in [3], in assay [9], in assay [5] and in assay [6] was “inactive” throughout. For the same molecule, in assay [7], the Potency entry is “inactive”. The Potency in assay [4] was 63.3 µM (active).
Regarding `C=CC(=O)OCC`, the Potency entry in assay [1], in assay [2], in [3], in assay [4], in [9] and in [5] was “inactive” in each case. Moreover, the Potency entry in assay [6] and in assay [7] was “inactive” throughout.
As to `CC(C)OC(=O)Cc1ccccc1`, the Potency entry in [1], in assay [8], in [9], in assay [6] and in [7] was “inactive” throughout. In addition, the Potency in assay [5] is 35.9 µM (active).
As for `CCCCC(CC)CO[N+](=O)[O-]` (stereo not drawn), the Potency entry in [1], in assay [2], in [3], in assay [4], in assay [9] and in assay [5] was “inactive” throughout. Further, the Potency result in assay [6] and in assay [7] was “inactive” throughout.
Consider `CN(C)c1ccc(N=O)cc1`, for which the Potency entry in [1], in assay [2] and in assay [6] was “inactive” in each case. The Potency in [3] is 17.9 µM (active) and 25.2 µM (active); in assay [4] it was 5.66 µM (active) and 8.94 µM (active); in assay [9], 35.7 µM (active) and 39.9 µM (active); in [5], 35.7 µM (active) and 39.9 µM (active).
Consider `CCCN(CCOc1c(Cl)cc(Cl)cc1Cl)C(=O)n1ccnc1`, for which the Potency entry in assay [1] and in assay [2] was “inactive” each time. Besides, the Potency is 363 nM (active) and 1 µM (active) in assay [3]; 22.9 nM (active) and 50.2 nM (active) in assay [4]; 457 nM (active) and 796 nM (active) in [9]; 129 nM (active) and 224 nM (active) in assay [5]; 12.6 µM (active) and 19.5 µM (active) in assay [6]; 32.4 nM (active) and 100 nM (active) in assay [7].
